{"source": "PubChem BioAssay (EPA / NIEHS)", "note": "Several values for one entry are separate records, joined by “and”; a condition that tells them apart may be missing. Equal values may be shown once. More than one record can exist for a structure, and the calls need not agree. Activity calls are given as the source filed them. The calls were made as follows: active = hit-call score of the fitted dose curve at least 0.9, where 1 is the maximum; inactive = score below 0.9.", "data": [{"read-out": "TIMP metallopeptidase inhibitor 1 (TIMP1), TIMP1 (gene 7076)", "test": "BSK_hDFCGF_TIMP1: BioMAP Diversity Plus: hDFCGF Assay for TIMP metallopeptidase inhibitor 1 (TIMP1) Biomarker Activity (AID 2283062)", "details": "primary human foreskin fibroblasts; actives raise or lower the signal", "method": "BSK_hDFCGF is a cell-based, multiplexed-readout assay that uses foreskin fibroblast, a human skin primary cell, with measurements taken at 24 hours after chemical dosing in a 96-well plate.BSK_hDFCGF_TIMP1 is an assay component measured in the BSK_hDFCGF assay. It measures TIMP-1 antibody related to regulation of gene expression using ELISA technology.Data from the assay component BSK_hDFCGF_TIMP1 was analyzed into 1 assay endpoint. This assay endpoint, BSK_hDFCGF_TIMP1, was analyzed with bidirectional fitting relative to DMSO as the negative control and baseline of activity. Using a type of binding reporter, gain or loss-of-signal activity can be used to understand changes in the signaling as they relate to the gene TIMP1. Furthermore, this assay endpoint can be referred to as a primary readout, because this assay has produced multiple assay endpoints where this one serves a signaling function. To generalize the intended target to other relatable targets, this assay endpoint is annotated to the protease inhibitor intended target family, where the subfamily is metalloproteinase inhibitor.\nThe levels of cell surface (or secreted, indicated by the prefix \"s\") biomarker endpoints were measured by ELISA. Overt cytotoxicity to cells in confluent adherent cultures (all systems other than the BT system) was assessed by measuring total protein levels using sulforhodamine B (SRB) staining in parallel cultures at the time of biomarker measurements, indicated as SRB endpoints. For proliferation assays for adherent cell types, individual cell types are cultured at sub-confluence and relative cell numbers quantified by SRB staining at time points optimized for each system (48 h: 3C and CASM3C systems; 72 h: BT and HDF3CGF systems; 96 h: SAg system). SRB was performed by staining cells with 0.1% SRB after fixation with 10% TCA and reading wells at 560 nm.Viability and proliferation of PBMC (T cells) was quantified by Alamar Blue reduction for the SAg and BT systems. For PBMC viability (referred to as PBMC Cytotoxicity within the assay endpoint names), cells were plated (75,000/well in a 96-well plate) and then chemical samples added for 1 h before addition of activators, SEB and TSST-1 (20 ng/mL final concentration each). Cells were incubated for 90 h. Then, Alamar Blue (20 uL/well) (Invitrogen, Cat DAL1100) was added for 6 h, and the plates were read with a fluorescence microplate reader at 546/580 nm (excitation/emission). For PBMC proliferation, cells were plated and activated as above but incubated for only 16 h prior to addition of Alamar Blue. Plates were read after 6 h.", "values": [{"compound": "FC(F)(F)C(F)(F)C(F)(F)C(F)(F)C(F)(F)C(F)(F)C(F)(F)CCI", "outcome": "inactive"}, {"compound": "O=C(Cl)C(F)(F)C(F)(F)C(F)(F)C(F)(F)C(F)(F)C(F)(F)F", "outcome": "inactive"}, {"compound": "NC(=O)C(F)(F)C(F)(F)C(F)(F)C(F)(F)C(N)=O", "outcome": "inactive"}, {"compound": "CN(C(=O)C(F)(F)C(F)(F)C(F)(F)F)[Si](C)(C)C", "outcome": "inactive"}, {"compound": "CO[Si](C)(CCC(F)(F)C(F)(F)C(F)(F)C(F)(F)C(F)(F)C(F)(F)F)OC", "outcome": "inactive"}, {"compound": "OCC(F)(F)C(F)(F)C(F)(F)CO", "outcome": "inactive"}, {"compound": "CCN(CC)c1ccc2c(c1)Oc1cc(N(CC)CC)ccc1C21OC(=O)c2ccccc21", "outcome": "inactive"}, {"compound": "NCC(F)(F)C(F)(F)C(F)(F)C(F)(F)C(F)(F)C(F)(F)C(F)(F)C(F)(F)F", "outcome": "inactive"}, {"compound": "O=C1c2c(O)ccc(Nc3ccc(CCO)cc3)c2C(=O)c2c([N+](=O)[O-])ccc(O)c21", "AC50": "20 µM (active)"}, {"compound": "CCN(CC)c1ccc(C=O)c(O)c1", "outcome": "inactive"}, {"compound": "C=C(C)C(=O)OCC(F)(F)C(F)(F)C(F)(F)C(F)F", "outcome": "inactive"}, {"compound": "O=C(O)CCC(F)(F)C(F)(F)C(F)(F)F", "outcome": "inactive"}, {"compound": "CC1=CC2C3C=CC(C3)C2C1C", "note": "(stereo not given)", "outcome": "inactive"}, {"compound": "O=C(O)C(F)(F)C(F)(F)C(F)(F)OC(F)(C(F)(F)F)C(F)(F)F", "outcome": "inactive"}, {"compound": "O=C1C=CC(=O)N1c1ccc(Cc2ccc(N3C(=O)C=CC3=O)cc2)cc1", "AC50": "2.7 µM (active)"}, {"compound": "C=CC(=O)OCCC(F)(F)C(F)(F)C(F)(F)C(F)(F)F", "outcome": "inactive"}, {"compound": "O=C(Cl)C(F)(F)C(F)(F)C(F)(F)C(F)(F)C(F)(F)C(F)(F)C(F)(F)F", "outcome": "inactive", "AC50": "26.4 µM (active)"}, {"compound": "OCC(O)CC(F)(F)C(F)(F)C(F)(F)C(F)(F)F", "note": "(stereo not given)", "outcome": "inactive"}, {"compound": "CCN(CCO)S(=O)(=O)C(F)(F)C(F)(F)C(F)(F)C(F)(F)C(F)(F)C(F)(F)C(F)(F)C(F)(F)F", "outcome": "inactive"}, {"compound": "CCN=C1C=CC(=C(c2ccc(N(CC)CC)cc2)c2ccc(N(CC)CC)cc2)c2ccccc21", "AC50": "1.42 µM (active) and 1.3 µM (active)"}, {"compound": "OCCCCC(F)(F)C(F)(F)C(F)(F)C(F)(F)F", "outcome": "inactive"}, {"compound": "O=S(=O)(O)CCC(F)(F)C(F)(F)C(F)(F)C(F)(F)C(F)(F)C(F)(F)C(F)(F)C(F)(F)F", "outcome": "inactive"}, {"compound": "Cc1cc(C)c(O)c(C(C)(C)C)c1", "AC50": "30.1 µM (active)"}, {"compound": "Cc1cnccn1", "outcome": "inactive"}, {"compound": "CNS(=O)(=O)C(F)(F)C(F)(F)C(F)(F)C(F)(F)C(F)(F)C(F)(F)C(F)(F)C(F)(F)F", "outcome": "inactive"}, {"compound": "O=C(O)C(F)(F)C(F)(F)C(F)(F)C(F)(F)C(F)(F)C(F)(F)C(F)F", "outcome": "inactive", "AC50": "0.223 µM (active)"}, {"compound": "O=S(=O)(OCC(F)(F)F)C(F)(F)C(F)(F)C(F)(F)C(F)(F)F", "outcome": "inactive"}, {"compound": "OCC(F)(F)C(F)(F)C(F)(F)C(F)(F)C(F)(F)C(F)(F)CO", "outcome": "inactive"}, {"compound": "O=C(O)C(F)(F)C(F)(F)C(F)(F)OC(F)(F)F", "outcome": "inactive"}, {"compound": "Cc1cc(O)c(C(C)(C)C)cc1C(C)(C)C", "AC50": "4.03 µM (active)"}, {"compound": "O=C=Nc1cccc2c(N=C=O)cccc12", "outcome": "inactive"}, {"compound": "FC(F)(F)C(F)(F)C(F)(F)C(F)(F)C(F)(F)C(F)(F)CC[Si](Cl)(Cl)Cl", "outcome": "inactive"}, {"compound": "O=C(O)C(F)(F)OC(F)(F)C(F)(F)OC(F)(F)C(F)(F)OC(F)(F)F", "outcome": "inactive"}, {"compound": "O=C(F)C1(F)C(F)(F)C(F)(F)C(F)(F)C(F)(F)C1(F)F", "outcome": "inactive"}, {"compound": "OC(O)C(F)(F)C(F)(F)F", "outcome": "inactive"}, {"compound": "Brc1nc2ccccc2s1", "outcome": "inactive"}, {"compound": "CCOC(=O)CC(=O)C(F)(F)C(F)(F)F", "outcome": "inactive"}, {"compound": "OCC(O)CC(F)(F)C(F)(F)C(F)(F)C(F)(F)C(F)(F)C(F)(F)C(F)(F)C(F)(F)F", "note": "(stereo not given)", "outcome": "inactive"}]}]}
